BLM helicase inh – inhibitors of human Bloom syndrome helicase BLM; recombinant BLM DNA unwinding, fluorescence dequenching; 0.2% of 350,000 active; Potency, µM (highest dose often 56.1 µM), for inactives: top-dose activity change, negative = inhibition, hits mostly inhibitors;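 note: plate controls were vehicle for no effect and no enzyme for full effect; nearly all actives have a fitted effect of over 35% in size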
RECQ1 inh-1 – RECQ1 (human) helicase inhibition | P46063 | RECQ1 DNA unwinding, red fluorescence kinetic read | Potency, µM (doses to about 57.3 µM), inactives show top-dose activity, negative = inhibition, actives largely listed as inhibitors | 0.54% of 240,000 active | AID 2549;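 note: plate controls were vehicle for no effect and no enzyme for full effect; nearly all actives have a fitted effect of over 30% in size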
Target sequence (P46063 whole entry, looked up): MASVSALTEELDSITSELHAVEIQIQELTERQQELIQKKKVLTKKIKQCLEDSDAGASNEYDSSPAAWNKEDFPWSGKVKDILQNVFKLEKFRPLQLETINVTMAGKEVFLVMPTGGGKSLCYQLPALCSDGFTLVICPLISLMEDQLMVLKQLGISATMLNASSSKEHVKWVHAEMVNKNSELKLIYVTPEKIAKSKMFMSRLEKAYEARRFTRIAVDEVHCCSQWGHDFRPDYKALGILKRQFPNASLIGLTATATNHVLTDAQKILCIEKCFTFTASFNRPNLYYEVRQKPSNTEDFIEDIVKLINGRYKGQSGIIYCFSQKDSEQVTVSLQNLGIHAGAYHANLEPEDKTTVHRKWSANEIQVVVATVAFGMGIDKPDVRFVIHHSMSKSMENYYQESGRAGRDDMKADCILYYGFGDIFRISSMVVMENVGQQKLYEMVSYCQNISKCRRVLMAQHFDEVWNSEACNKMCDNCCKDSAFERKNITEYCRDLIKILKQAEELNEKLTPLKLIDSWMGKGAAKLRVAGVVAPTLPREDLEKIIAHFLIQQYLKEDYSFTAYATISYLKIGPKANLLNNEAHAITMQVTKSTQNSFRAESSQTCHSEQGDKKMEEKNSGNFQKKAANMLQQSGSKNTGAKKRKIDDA
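RECQ1T1 50 nM; forked duplex (20 bp + 30-nt ss tails) 200 nM, ATP 2 mM final; pH 8.0, 2 mM MgCl2, 2.5 ug/ml poly(dI-dC); 15 min compound preincubation; discontinuous kinetic read over 2 h at RT.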
TRb SRC2 PPI – disrupts binding of human TR beta to SRC2. TRbeta-SRC2 peptide binding, fluorescence polarization; receptor liganded with 1 µM T3. Potency, µM (titrated, usually from 106 µM), for inactives: at the top dose activity change, negative = inhibition, actives largely listed as inhibitors. 0.065% of 280,000 active. AID 1469;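 note: plate controls were bound peptide for no effect and peptide without receptor for full effect; nearly all actives have a fitted effect of over 50% in size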
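Fluorescence polarization of 20 nM Texas Red SRC2 peptide with 0.6 uM human TRb ligand-binding domain, in Tris buffer with 1uM T3 and 5% DMSO. Incubated 5 hr ambient; normalized to unbound and bound controls.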
TR SRC2 fluor cs – Texas Red fluorescence interference in TRb-SRC2 counter-screen; TRb/SRC2 Texas Red total fluorescence interference; Potency, µM (doses to about 106 µM), for inactives: at the top dose fluorescence change, negative = quenching; 0.29% of 280,000 active; active = well fitted curve in either direction with a large enough effect; inconclusive = small, poorly fitted or top-dose-only effect
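Human TRβ ligand-binding domain (0.6 uM) and Texas Red SRC2 peptide (20 nM) in Tris buffer with 1 uM T3 and 5% DMSO were incubated with pinned compound for 5 hr at ambient temperature. Total fluorescence was computed as S + 2P (555/632 nm).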
RECQ1 conf – confirmation of human RECQ1 helicase inhibitors; shares compounds with RECQ1 inh-1; RECQ1 helicase DNA unwinding, fluorescence; Potency, µM (top dose mostly 229 µM), inactives show top-dose activity change, negative = inhibition, hits mostly inhibitors; 28% of 610 active; AID 2708; note: nearly all actives have a fitted effect of over 45% in size
ADP FP counter – ADP displacement flagged in RECQ1 inhibitor counter-screen; shares compounds with RECQ1 inh-1; ADP fluorescence polarization displacement counterscreen; Potency, µM (highest dose often 228 µM), without a hit: at the highest dose activity change, negative = inhibition, most hits filed as inhibitors; 27% of 530 active; note: nearly all actives have a fitted effect of over 45% in size
RECQ1 inh-2 – RECQ1 helicase inhibition confirmed, round 2 | shares compounds with RECQ1 inh-1 | recombinant RECQ1 DNA unwinding, red fluorescence | Potency, µM (highest dose often 119 µM), for the others: at the highest dose activity, negative = inhibition, usual class: inhibitors | 15% of 1,100 active | AID 504841; note: nearly all actives have a fitted effect of over 50% in size
An asterisk follows results filed as active; [ ] = remark or other dose. Hits are enriched below; roughly 0.64% of the tested compounds scored in any of these assays. Unless noted, calls come from the whole dose curve; as a rule, active = well fitted curve in the direction sought with a large enough effect; inconclusive = small, poorly fitted or top-dose-only effect, or another doubt; inactive = no such curve, though single readings can be large; an effect the other way counts as inactive or inconclusive. Unless noted, % is set by controls: 0 for no effect and ±100 for the full control effect; potency is the fitted concentration of half-maximal effect.

Screening CCc1cc(C(=O)c2ccc(OC)cc2)c(NC(=O)CCC(=O)O)s1 returned BLM helicase inh -2%, RECQ1 inh-1 inactive, TRb SRC2 PPI -6%, TR SRC2 fluor cs 3%, RECQ1 conf 8% and ADP FP counter -15%.
COC1[C@@H](OC)C[C@H](C)[C@@H](OC)C2=CC(=O)C=C(NC(=O)/C(C)=C/C=C\[C@H](OC)[C@@H](OC(N)=O)/C(C)=C/[C@@H]1C)C2=O (some centres undefined) was read as BLM helicase inh 0%, RECQ1 inh-1 -17%, TRb SRC2 PPI -1% and TR SRC2 fluor cs -3%.
CCOc1ccccc1/C=C(/NC(=O)c1ccccc1)C(=O)NCC(=O)O was read as BLM helicase inh 1%, RECQ1 inh-1 11%, TRb SRC2 PPI -8% and TR SRC2 fluor cs 0%.
For COc1cc2oc(-c3ccccc3)cc(=O)c2cc1OC the results were BLM helicase inh 7%, RECQ1 inh-1 -6%, TRb SRC2 PPI -2% and TR SRC2 fluor cs -1%.
Screening O=C(Nc1ccc(-n2nncc2-c2ccco2)cc1)c1cc2ccccc2oc1=O returned BLM helicase inh -18%, RECQ1 inh-1 6.3µM*, TRb SRC2 PPI 3%, TR SRC2 fluor cs -25%, RECQ1 conf 4.5µM*, ADP FP counter 4%[91.9 µM] and RECQ1 inh-2 inconclusive.
For CN(C)c1ccc(-c2nc(NC3CCNCC3)c3ccccc3n2)cc1 the results were BLM helicase inh inconclusive, RECQ1 inh-1 inconclusive, TRb SRC2 PPI 1%, TR SRC2 fluor cs -7% and RECQ1 inh-2 20µM*.
Screening O=C(CSc1nc2nccnc2c(=O)n1CCc1c[nH]c2ccccc12)Nc1ccccc1 returned BLM helicase inh 1%, TRb SRC2 PPI inconclusive and TR SRC2 fluor cs inconclusive.
`Cc1ccc(N=C2NC(=O)/C(=C/C=C/c3ccco3)S2)cc1` gave BLM helicase inh 16µM*, RECQ1 inh-1 18µM*, TRb SRC2 PPI inconclusive, TR SRC2 fluor cs 40µM*[quencher], RECQ1 conf inconclusive and RECQ1 inh-2 inconclusive.
Screening CCOC(=O)c1nc2sc3c(c2c(=O)[nH]1)CCCC3 returned BLM helicase inh 0%, RECQ1 inh-1 -6%, TRb SRC2 PPI -2% and TR SRC2 fluor cs 6%.
Screening C=C1c2cccc(O)c2C(O)=C2C(=O)[C@@]3(O)C(O)=C(C(N)=O)C(=O)[C@@H](N(C)C)[C@@H]3[C@@H](O)[C@H]12 returned BLM helicase inh -5%[21.4 µM], RECQ1 inh-1 inconclusive, TRb SRC2 PPI 3%[53 µM], TR SRC2 fluor cs inconclusive, RECQ1 conf inconclusive and ADP FP counter 14µM*.
CCCCNC(=O)Cn1c(=O)n(C)c2ccccc21 was read as BLM helicase inh 1%, RECQ1 inh-1 1%, TRb SRC2 PPI 6% and TR SRC2 fluor cs -2%.
Screening CCn1c(CCC(=O)O)nc2cc(S(=O)(=O)N(C)C)ccc21 returned BLM helicase inh 4%, RECQ1 inh-1 inactive, TRb SRC2 PPI 9% and TR SRC2 fluor cs -4%.
For COc1cccc(=O)c2c(C)n(C)c(C)c12 the results were BLM helicase inh -18%, RECQ1 inh-1 inconclusive, TRb SRC2 PPI -9%, TR SRC2 fluor cs -1% and RECQ1 inh-2 -21%.
Screening CC1=Nc2ccccc2/C1=C/c1nc(-c2ccc(C)s2)oc1O returned BLM helicase inh -7%, RECQ1 inh-1 inconclusive, TRb SRC2 PPI -17%, TR SRC2 fluor cs inconclusive and RECQ1 inh-2 inconclusive.
For COc1ccccc1N1CCN(C(CNC(=O)C(=O)NCCCN(C)C)c2cccnc2)CC1 (centres undefined) the results were BLM helicase inh 2%, TRb SRC2 PPI 2% and TR SRC2 fluor cs 7%.
Screening Cc1ncc(C[n+]2csc(CCOP(=O)(O)OP(=O)(O)O)c2C)c(N)n1 returned BLM helicase inh -2%, RECQ1 inh-1 8%, TRb SRC2 PPI 1% and TR SRC2 fluor cs 4%.

Screening data deposited in PubChem by National Center for Advancing Translational Sciences (NCATS).
